These results are taken from ChEMBL document CHEMBL3988442, “University of Dundee, Small-Polar-MMV Screening Library” (2021).

For some of these results: Measured potencies and affinities stand elsewhere.

Holding throughout (design): scale not given: direction of the effect not stated beside the values
Assay [1] has as its target Protein translocase subunit SecA (Escherichia coli (strain K12)) (UniProt P10408). The assay is described as follows: Assay to Identify E. coli SecA ATPase Inhibitors. The note with it: 30 µM. Format: functional.
Assay [2] has as its target T1, Ubiquitin-activating enzyme e1, putative (Leishmania donovani (strain BPK282A1)) (UniProt E9BSI1).
T1 sequence (whole entry): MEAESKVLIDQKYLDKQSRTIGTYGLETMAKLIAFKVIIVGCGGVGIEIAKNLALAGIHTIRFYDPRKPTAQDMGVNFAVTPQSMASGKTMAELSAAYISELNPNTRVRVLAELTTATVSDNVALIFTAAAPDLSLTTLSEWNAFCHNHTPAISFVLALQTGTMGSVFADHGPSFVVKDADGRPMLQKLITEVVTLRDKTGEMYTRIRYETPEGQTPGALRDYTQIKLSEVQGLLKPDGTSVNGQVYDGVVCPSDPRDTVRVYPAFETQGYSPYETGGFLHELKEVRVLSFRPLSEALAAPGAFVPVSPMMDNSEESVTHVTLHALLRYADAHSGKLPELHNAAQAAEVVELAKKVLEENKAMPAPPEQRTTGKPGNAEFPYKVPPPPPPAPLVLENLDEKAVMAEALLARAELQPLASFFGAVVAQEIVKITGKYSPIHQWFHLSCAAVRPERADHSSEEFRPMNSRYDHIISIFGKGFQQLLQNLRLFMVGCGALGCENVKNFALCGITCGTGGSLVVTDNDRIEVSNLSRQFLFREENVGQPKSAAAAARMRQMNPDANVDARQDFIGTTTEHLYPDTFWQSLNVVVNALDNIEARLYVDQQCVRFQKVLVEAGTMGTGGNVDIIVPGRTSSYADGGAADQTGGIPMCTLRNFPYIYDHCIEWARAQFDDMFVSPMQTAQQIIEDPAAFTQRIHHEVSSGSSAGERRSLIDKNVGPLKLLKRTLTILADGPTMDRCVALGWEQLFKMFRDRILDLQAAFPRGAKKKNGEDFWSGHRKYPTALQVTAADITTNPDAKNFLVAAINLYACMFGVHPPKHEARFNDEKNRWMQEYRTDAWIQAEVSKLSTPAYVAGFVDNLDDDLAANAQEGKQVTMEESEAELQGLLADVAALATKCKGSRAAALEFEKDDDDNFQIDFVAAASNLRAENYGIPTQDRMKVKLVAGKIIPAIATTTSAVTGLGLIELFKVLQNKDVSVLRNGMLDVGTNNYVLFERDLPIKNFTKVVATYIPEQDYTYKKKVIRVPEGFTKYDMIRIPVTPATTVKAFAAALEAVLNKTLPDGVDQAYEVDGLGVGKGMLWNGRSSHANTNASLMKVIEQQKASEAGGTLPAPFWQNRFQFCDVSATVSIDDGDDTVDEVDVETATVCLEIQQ
The assay can be described thus: Leishmania donovani Ubiquitin Activating Enzyme (LdE1). The conditions noted are these: 30 µM. The format is functional.

The target of assay [3] is AMP-activated protein kinase, AMPK (Homo sapiens) (UniProt P54646+O43741+P54619+Q9UGJ0+Q9Y478+Q13131+Q9UGI9). The assay can be described thus: AMP-dependent Kinase enzyme assay. An in vitro enzyme assay that detects ADP turnover that is directly proportional to AMPK activity. This uses naive AMPK that is activated during the assay with MK-8722. The note with it: 30 µM. The format is functional.

For assay [4], the target named is Sialic acid-binding Ig-like lectin 9 (Homo sapiens) (UniProt Q9Y336). The assay is described as follows: Hs-Siglec9 ALPHAscreen SOP 20170721. The note with it: 10 µM. (Alpha assays give light when donor and acceptor beads are brought close together.)
Sialic acid-binding Ig-like lectin 9 (Homo sapiens), sequence (Q9Y336 whole entry): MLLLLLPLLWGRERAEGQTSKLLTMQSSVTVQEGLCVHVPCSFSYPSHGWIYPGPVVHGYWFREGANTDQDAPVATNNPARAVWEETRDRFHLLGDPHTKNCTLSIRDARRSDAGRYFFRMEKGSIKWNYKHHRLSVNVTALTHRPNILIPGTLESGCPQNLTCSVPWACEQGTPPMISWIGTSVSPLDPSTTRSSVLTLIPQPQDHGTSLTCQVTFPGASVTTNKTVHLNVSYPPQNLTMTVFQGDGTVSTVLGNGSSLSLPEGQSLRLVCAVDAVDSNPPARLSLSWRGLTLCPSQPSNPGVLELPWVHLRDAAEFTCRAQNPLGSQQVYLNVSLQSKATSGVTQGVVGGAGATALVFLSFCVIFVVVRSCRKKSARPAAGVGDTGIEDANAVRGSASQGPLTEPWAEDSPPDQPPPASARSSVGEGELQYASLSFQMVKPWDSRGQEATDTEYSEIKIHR
Assay [5] relates to Trypanosoma cruzi. The assay is described as follows: Trypanosoma cruzi phosphomannomutase and mannose-1-phosphate guanylyltransferase assay. Format: functional. The conditions noted are these: 10 µM.
For assay [6], the target named is T2, Arginase-2, mitochondrial (Homo sapiens) (UniProt P78540).
T2 sequence (whole entry): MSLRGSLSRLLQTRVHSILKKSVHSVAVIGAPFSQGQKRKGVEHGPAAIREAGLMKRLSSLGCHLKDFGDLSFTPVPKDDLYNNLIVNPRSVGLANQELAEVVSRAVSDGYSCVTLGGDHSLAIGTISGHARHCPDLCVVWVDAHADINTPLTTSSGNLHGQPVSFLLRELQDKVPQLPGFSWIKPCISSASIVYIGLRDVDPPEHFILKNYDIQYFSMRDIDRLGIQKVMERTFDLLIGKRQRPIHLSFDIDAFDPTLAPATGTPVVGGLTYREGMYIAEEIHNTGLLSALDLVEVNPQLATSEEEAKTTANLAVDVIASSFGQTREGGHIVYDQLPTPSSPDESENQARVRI
The assay is described as follows: in vitro enzyme assay to detect the production of urea directly proportional to the activity of Arginase II. Also: in the data most compounds retested in dose-response had high values. Format: functional. The conditions noted are these: 33.3 µM.

The target in assay [7] is T3, Proteasome subunit beta (Trypanosoma cruzi) (UniProt O96673).
T3 sequence (whole entry): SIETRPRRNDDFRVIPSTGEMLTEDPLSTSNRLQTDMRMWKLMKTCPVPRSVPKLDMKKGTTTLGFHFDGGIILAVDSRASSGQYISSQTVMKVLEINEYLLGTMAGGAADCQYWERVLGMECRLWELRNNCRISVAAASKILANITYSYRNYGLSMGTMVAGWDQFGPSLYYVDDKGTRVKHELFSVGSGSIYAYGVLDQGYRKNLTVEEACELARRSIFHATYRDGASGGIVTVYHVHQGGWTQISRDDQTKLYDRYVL
The assay can be described thus: Trypanosoma cruzi proteasome chymotrypsin-like activity (TcProtChymo) assay. Also: in the data most compounds retested in dose-response had high values. Format: functional. The note with it: 9.37 µM.

The species named for assay [8] is Homo sapiens. The assay is described as follows: To identify inhibition of the IFN signalling (Jak-Stat) pathway via expression of an eGFP reporter gene under the control of an IFN-stimulated response element (ISRE) containing MxA promoter. The conditions noted are these: 30 µM. Format: functional. Background: In a reporter assay the amount or activity of a reporter protein is the signal.

For assay [9], the target named is T4, Tyrosyl-tRNA synthetase, putative (Trypanosoma cruzi (strain CL Brener)) (UniProt Q4DSP6).
T4 sequence (whole entry): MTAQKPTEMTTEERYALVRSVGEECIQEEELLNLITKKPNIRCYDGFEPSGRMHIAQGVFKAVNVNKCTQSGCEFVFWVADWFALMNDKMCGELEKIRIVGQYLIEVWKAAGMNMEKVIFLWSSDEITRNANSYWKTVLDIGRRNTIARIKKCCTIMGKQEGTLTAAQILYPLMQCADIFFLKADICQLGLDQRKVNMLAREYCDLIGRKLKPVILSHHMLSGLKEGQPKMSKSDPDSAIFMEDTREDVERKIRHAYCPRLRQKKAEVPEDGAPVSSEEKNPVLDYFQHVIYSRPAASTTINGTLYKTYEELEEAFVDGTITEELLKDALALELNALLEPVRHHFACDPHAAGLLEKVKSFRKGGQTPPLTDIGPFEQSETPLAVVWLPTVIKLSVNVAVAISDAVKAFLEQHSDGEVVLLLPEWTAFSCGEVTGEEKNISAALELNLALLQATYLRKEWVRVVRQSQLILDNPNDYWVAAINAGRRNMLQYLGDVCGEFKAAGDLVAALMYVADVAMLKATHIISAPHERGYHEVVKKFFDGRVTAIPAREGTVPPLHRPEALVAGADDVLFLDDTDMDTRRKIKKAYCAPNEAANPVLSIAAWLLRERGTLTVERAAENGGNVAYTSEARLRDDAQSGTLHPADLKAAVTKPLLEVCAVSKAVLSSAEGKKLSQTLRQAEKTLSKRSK
The assay is described as follows: Trypanosoma cruzi tyrosyl tRNA synthetase (TcYRS) _High Tyrosine SOP. Also: in the data most compounds retested in dose-response had high values. The format is functional. The note with it: 30 µM.

In assay [10] the target is T4, Tyrosyl-tRNA synthetase, putative (Trypanosoma cruzi (strain CL Brener)). The assay is described as follows: Trypanosoma cruzi tyrosyl tRNA synthetase (TcYRS) SOP. The format is functional. The note with it: 30 µM.
Assay [11] has as its target Chromo domain-containing protein 1 (Saccharomyces cerevisiae (strain ATCC 204508 / S288c) (Baker's yeast)) (UniProt P32657). The assay can be described thus: ScCHD-1 Enzyme Inhibition Assay. Also: in the data most compounds retested in dose-response had high values. The format is functional. The note with it: 30 µM.

Protein translocase subunit SecA (Escherichia coli (strain K12)), sequence (P10408 whole entry): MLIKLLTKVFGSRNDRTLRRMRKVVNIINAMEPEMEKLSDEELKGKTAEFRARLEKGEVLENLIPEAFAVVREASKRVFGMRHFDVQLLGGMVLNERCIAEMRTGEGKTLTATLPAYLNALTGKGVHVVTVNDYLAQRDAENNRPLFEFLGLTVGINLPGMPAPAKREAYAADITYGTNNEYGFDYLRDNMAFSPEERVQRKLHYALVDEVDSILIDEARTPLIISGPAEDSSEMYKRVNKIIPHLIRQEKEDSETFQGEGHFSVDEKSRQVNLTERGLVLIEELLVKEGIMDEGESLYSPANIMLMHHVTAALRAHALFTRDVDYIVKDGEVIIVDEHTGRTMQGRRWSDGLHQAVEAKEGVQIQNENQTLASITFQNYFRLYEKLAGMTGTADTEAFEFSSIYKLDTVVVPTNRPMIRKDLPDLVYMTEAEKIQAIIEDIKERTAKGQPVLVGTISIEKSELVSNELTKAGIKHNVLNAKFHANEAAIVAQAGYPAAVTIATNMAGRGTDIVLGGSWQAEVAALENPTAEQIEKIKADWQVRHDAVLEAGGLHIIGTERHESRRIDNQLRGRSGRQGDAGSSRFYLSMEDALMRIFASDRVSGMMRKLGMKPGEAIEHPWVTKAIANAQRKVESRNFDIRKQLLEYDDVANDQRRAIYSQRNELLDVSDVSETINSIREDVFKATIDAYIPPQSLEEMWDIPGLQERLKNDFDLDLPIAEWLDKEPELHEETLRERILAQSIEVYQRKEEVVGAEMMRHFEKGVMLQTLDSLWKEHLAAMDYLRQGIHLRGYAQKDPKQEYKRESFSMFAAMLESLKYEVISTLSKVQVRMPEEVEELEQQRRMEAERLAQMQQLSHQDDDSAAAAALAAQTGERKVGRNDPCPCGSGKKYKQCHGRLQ
Chromo domain-containing protein 1 (Saccharomyces cerevisiae (strain ATCC 204508 / S288c) (Baker's yeast)), sequence (P32657 whole entry, the tested form may be a part): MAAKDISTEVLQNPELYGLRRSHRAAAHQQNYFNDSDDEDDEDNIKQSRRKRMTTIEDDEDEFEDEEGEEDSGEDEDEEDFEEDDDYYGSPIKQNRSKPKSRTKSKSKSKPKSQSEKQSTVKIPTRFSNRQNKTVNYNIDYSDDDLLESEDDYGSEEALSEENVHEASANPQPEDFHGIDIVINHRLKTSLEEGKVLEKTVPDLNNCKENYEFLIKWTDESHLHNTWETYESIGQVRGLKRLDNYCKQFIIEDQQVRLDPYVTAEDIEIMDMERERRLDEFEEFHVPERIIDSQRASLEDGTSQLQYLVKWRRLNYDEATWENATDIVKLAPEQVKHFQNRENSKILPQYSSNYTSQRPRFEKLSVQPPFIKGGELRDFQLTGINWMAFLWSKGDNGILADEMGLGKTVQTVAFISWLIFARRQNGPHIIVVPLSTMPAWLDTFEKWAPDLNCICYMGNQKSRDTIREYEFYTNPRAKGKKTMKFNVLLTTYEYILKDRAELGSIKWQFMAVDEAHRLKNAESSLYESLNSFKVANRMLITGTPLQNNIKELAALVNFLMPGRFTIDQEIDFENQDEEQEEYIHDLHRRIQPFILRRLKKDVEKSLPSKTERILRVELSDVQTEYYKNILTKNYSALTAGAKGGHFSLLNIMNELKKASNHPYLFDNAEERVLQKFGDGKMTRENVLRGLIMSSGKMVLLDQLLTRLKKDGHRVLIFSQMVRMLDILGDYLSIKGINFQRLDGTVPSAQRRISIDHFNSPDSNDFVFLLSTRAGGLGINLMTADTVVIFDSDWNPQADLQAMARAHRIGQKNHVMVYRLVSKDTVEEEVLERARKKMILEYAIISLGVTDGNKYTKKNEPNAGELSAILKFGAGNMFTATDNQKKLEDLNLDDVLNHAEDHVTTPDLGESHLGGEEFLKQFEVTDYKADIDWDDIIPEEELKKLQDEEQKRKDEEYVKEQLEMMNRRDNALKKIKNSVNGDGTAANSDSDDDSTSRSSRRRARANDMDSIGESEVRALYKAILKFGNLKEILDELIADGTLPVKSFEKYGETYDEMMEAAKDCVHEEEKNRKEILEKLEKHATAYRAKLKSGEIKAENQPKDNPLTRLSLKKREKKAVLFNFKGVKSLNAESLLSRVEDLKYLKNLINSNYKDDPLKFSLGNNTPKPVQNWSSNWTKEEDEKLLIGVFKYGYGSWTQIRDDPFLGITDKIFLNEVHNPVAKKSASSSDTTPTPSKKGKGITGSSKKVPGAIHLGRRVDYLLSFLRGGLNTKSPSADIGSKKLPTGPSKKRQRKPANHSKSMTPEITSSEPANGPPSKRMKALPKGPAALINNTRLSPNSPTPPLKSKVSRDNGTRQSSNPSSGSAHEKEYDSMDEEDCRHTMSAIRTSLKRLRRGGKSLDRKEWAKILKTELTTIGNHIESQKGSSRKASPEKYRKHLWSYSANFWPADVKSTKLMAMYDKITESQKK

Regarding `CCCC(C)CN1CCC(n2cc(C3CCCC3)nn2)CC1` (stereo not drawn), the Percent Effect in assay [1] is -5.89%; in assay [2], 13.3%; in assay [3], -5.31%; in assay [4] it was 18.9%; in [5], 9.45%; in [6] it was 10.4%. In addition, the Percent Effect was 9.07% in assay [7]; 7.54% in assay [8]; 6.01% in assay [9]; 11.1% in assay [10]; -4.05% in [11].

Turning to `O=C(NCCc1cccs1)[C@H]1CO[C@H]2CCNC[C@H]2C1`, the Percent Effect in assay [1] was 0.545%; in assay [2] it was 13.5%; in assay [3], 0.0792%; in assay [4] it was -4.42%; in [5] it was -4.99%; in assay [6] it was 6.05%. In addition, the Percent Effect in assay [7] was 19.4%; in assay [8], 12.4%; in assay [9] it was 1.08%; in assay [10], 10.3%; in assay [11], -2.47%.

In the case of `COCCNc1nc(C2CCCC2)nc2c1CCNCC2`, the Percent Effect in [1] is -0.492%; in assay [2] it was -2.7%; in assay [3], -0.634%; in assay [4] it was -1.74%; in assay [5], 4.83%; in [6], 1.91%. In addition, the Percent Effect in assay [7] is -38.6%; in assay [8], -3.26%; in assay [9], 10.1%; in assay [10], 19.5%; in [11], -2.52%.

`Cc1ncsc1C(=O)Nc1cccc(OCC(F)F)n1`: the Percent Effect was -4.44% in assay [1]; 2.63% in [2]; 10.6% in [3]; 1.18% in assay [4]; -4.19% in assay [5]; -8.28% in [6]. Further, the Percent Effect in assay [7] was 22.5%; in assay [8] it was 31.7%; in [9], 3.19%; in assay [10], 7.79%; in assay [11] it was -0.476%.

`CCS(=O)(=O)N1Cc2nccn2CC(Cn2nc(C)nc2C)C1` (stereo not drawn): the Percent Effect in assay [1] is -2.08%; in assay [2] it was 13.5%; in [3], -5.79%; in assay [4], 32.6%; in assay [5] it was 4.2%; in assay [6], 19.6%. For the same compound, the Percent Effect was 16.9% in [7]; -17.4% in assay [8]; 5.38% in assay [9]; 18.5% in [10]; -4.54% in assay [11].

Regarding `CC(NCc1ccc(F)cc1)c1ccc(OCC(=O)NC2CC2)cc1` (stereo not drawn), the Percent Effect in assay [1] is -1.43%; in assay [2], 6.33%; in assay [3], 9.48%; in assay [4] it was -4.28%; in assay [5], -6.26%; in assay [6], -7.1%. For the same compound, the Percent Effect in assay [7] was 18%; in assay [8] it was 17%; in [9] it was 1.04%; in assay [10], 2.53%; in [11] it was -17.3%.

Take `COCC(=O)N1CCO[C@H]2[C@H](OC)CC[C@@H]21`: the Percent Effect was -6.12% in assay [1]; 5.41% in [2]; 1.82% in assay [3]; -0.654% in assay [4]; -4.79% in assay [5]; 4.78% in [6]. Also, the Percent Effect in [7] worked out at 21.8%; in assay [8], 9.88%; in assay [9], 1.08%; in assay [10], 5.13%; in assay [11], 1.01%.

For `Cn1cc(C2CCCN2Cc2csc(C(C)(C)C)n2)cn1` (stereo not drawn), the Percent Effect was -8.01% in assay [1]; 12.7% in [2]; -5.07% in assay [3]; 14.2% in [4]; 6.33% in [5]; -5.32% in [6]. For the same compound, the Percent Effect in assay [7] is 4.01%; in [8] it was -16.1%; in assay [9], 8.37%; in [10], 16.5%; in [11], -9.19%.
